Data on 100 molecules can be found in PubChem BioAssay AID431 (Sanford-Burnham Center for Chemical Genomics, 2006).

The whole screen tested about 63,000 compounds, of which about 1,100 (1.7%) were called active. Shown is part of a subset that was picked to be rich in actives. Measured potencies and affinities stand elsewhere. A number with no mark means an inactive call.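 How the source made its calls: active means compounds whose percent cytotoxicity in the single-dose primary screen, scaled between solvent and toxic-drug controls, exceeds 50; inactive means the rest.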

The experiment can be described thus: cytotoxicity in KRAS-transformed pancreatic duct cells, primary screen, cell-based, fluorescence, HTS (AID 431).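 Further: 0% = DMSO solvent wells and 100% = doxorubicin-treated wells.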 To be noted: HPDE-C7K KRASV12 cells, Alamar Blue viability, 48 h; at 10 µM; hits give high values. On the technique in general: Resazurin is reduced to fluorescent resorufin, in cell work by metabolically active cells.
In the case of `CC(C)CCn1c(SCC(N)=O)nc2c1c(=O)n(C)c(=O)n2C`, the cytotoxicity was -10.1%.

Consider `C=CCn1c(=N)c(C(=O)OC)cc2c(=O)n3cccc(C)c3nc21`, for which the cytotoxicity was -26.9%.

Turning to `CCOC(=O)CSC1=C(C#N)C(c2ccc(C)s2)CC(=O)N1` (stereo not given), the cytotoxicity was 49.2%.

`O=C1c2[nH]nc(-c3ccccc3O)c2C(c2cccc(Cl)c2)N1CC1CCCO1` (stereo not given): the cytotoxicity is 38.2%.

For `Cc1ccc(-c2nc(-c3ccccc3)no2)c(Cl)c1`, the cytotoxicity is -2.7%.

For the molecule `CCN1CCN(c2ncnc3c2sc(=S)n3-c2ccccc2)CC1`, the cytotoxicity is 2.5%.

Regarding `COC(=O)[C@@H](NC(=O)Nc1ccccc1F)C(C)C`, the cytotoxicity was 1.9%.

As to `COC(=O)C1=C(C)N(c2cccc(Cl)c2)C(=O)C1`, the cytotoxicity is -6.2%.

Take `CSCCOC(=O)c1[nH]c2c(c1C)C(=O)CC(c1ccco1)C2` (stereo not given): the cytotoxicity was 59.3% (active).

Take `CCCC(c1nnnn1CC1CCCO1)N1CCN(c2cc(Cl)ccc2C)CC1` (stereo not given): the cytotoxicity was 61.1% (active).

For `O=S(=O)(Nc1ncnc2sc3c(c12)CCC3)c1ccc(Cl)s1`, the cytotoxicity is 50.7% (active).

Regarding `CCOC(=O)c1[nH]c(C)c(/C=N/O)c1C`, the cytotoxicity was 0.1%.

With `CCOC(=O)c1ccc(NC(=O)CCc2nc(-c3ccccc3Cl)no2)cc1`, the cytotoxicity is 76.1% (active).

`N#Cc1c(N2CCCC2)nc(N)c2c(N)nc(N3CCCC3)cc12`: the cytotoxicity was -2.8%.

For the molecule `CCOC(=O)c1cccc(C(=O)OCC)n1`, the cytotoxicity is -5.9%.

`c1ccc(-n2nnnc2Sc2n[nH]c(-c3ccncc3)n2)cc1`: the cytotoxicity was -8.6%.

In the case of `FC(F)(F)c1cccc(N2CCN(Cc3cccnc3)CC2)c1`, the cytotoxicity is 21.8%.

`Cc1ccccc1-n1c(C)nnc1SCC(=O)NCC1CCCO1` (stereo not given): the cytotoxicity was -1.6%.

With `CCCC(=O)c1cc(F)c(N2CCN(C(=O)OCC)CC2)cc1C`, the cytotoxicity is -0.7%.

As to `CCOC(=O)c1c(-c2cccs2)csc1NC(=O)CN1CC(C)OC(C)C1` (stereo not given), the cytotoxicity was 60.6% (active).

In the case of `CCOC(=O)c1c(C)oc2c1c1c(c3ccccc32)OCN(Cc2cccnc2)C1`, the cytotoxicity was 29.9%.

`O=C(CC(SCc1ccco1)c1ccc(O)cc1)c1cccs1` (stereo not given): the cytotoxicity is 57.7% (active).

`C=CCn1c(O)c(C2=c3ccccc3=NC2=O)sc1=Nc1ccc(O)cc1`: the cytotoxicity is 117% (active).

As to `CCOC(=O)N1CCN(Cc2nc3c(c(=O)[nH]c(=O)n3C)n2CCCc2ccccc2)CC1`, the cytotoxicity was -0.5%.

Regarding `COc1ccc(-c2n[nH]c(C)c2-c2ccc(Cl)cc2)c(O)c1OC`, the cytotoxicity was -14.6%.

For the molecule `Cc1nc(-c2ccccc2)cc(=O)[nH]1`, the cytotoxicity is 6.9%.

As for `Clc1ccc(-c2nnc3sc(Cc4cccs4)nn23)c(Cl)c1`, the cytotoxicity is -3.4%.

For the molecule `CCCSCCCNC(=O)Cn1cc2c(n1)CCC(C)C2` (stereo not given), the cytotoxicity is 4.6%.

As to `CCOc1ccc(-n2cnnn2)cc1S(=O)(=O)NCc1ccccc1`, the cytotoxicity is 4.1%.

Regarding `Cc1cc(N2C(=O)C(=O)/C(=C(/O)c3ccc(F)cc3)C2c2cccc(Br)c2)no1` (stereo not given), the cytotoxicity is 72.5% (active).

As to `CCOC(=O)NC(Nc1ncccn1)(C(F)(F)F)C(F)(F)F`, the cytotoxicity was -17.3%.

`N#Cc1nc(Cc2ccccc2)oc1NCc1cccnc1`: the cytotoxicity was -11.2%.

Consider `CC1CCCCC1NC(=O)CSc1nc2ccccc2c(=O)n1Cc1ccco1` (stereo not given), for which the cytotoxicity was -6.9%.

As for `Cc1nnc2sc(-c3cc4ccccc4o3)nn12`, the cytotoxicity is 8.5%.

For the molecule `COc1cc(C)c(CNc2ccc(OC)c(OC)c2)cc1C`, the cytotoxicity is 21.6%.

Regarding `CCc1ccc(OCC(=O)N(C)C)c(Br)c1`, the cytotoxicity was 7%.

On to `O=S(=O)(c1ccc(C2CCCCC2)cc1)N1CCN(c2ncccn2)CC1`, for which the cytotoxicity was 0.7%.

Regarding `CCOc1ccccc1C1CC(=O)NC2=C1C(=O)CCC2` (stereo not given), the cytotoxicity was 16.8%.

Turning to `CCOC(=O)C1=C(CSc2nc3c(cc2C#N)CN(C)CC3)OC(N)=C(C#N)C1c1ccccc1` (stereo not given), the cytotoxicity is 14.3%.

Turning to `CC(C)c1ccc2oc(-c3cc(N)ccc3O)nc2c1`, the cytotoxicity was 51.5% (active).

Consider `Cc1sc(NC(=O)CSc2nnnn2C2CCCC2)c(C#N)c1C`, for which the cytotoxicity was -6.4%.

In the case of `CCOC(=O)C1CCCN(C(=O)c2cc3c(C)nc4ccccc4c3o2)C1` (stereo not given), the cytotoxicity is -14.6%.

Regarding `N=c1cc(C2(O)CCCCC2)n2c(nc3ccccc32)s1`, the cytotoxicity is 59% (active).

In the case of `Cc1ccc(NC(=O)Cn2c(=O)n(Cc3ccco3)c(=N)c3c4c(sc32)COC(C)(C)C4)cc1`, the cytotoxicity was 23%.

In the case of `Cc1cccc(NC(=O)Nc2ccc(C#N)cc2)n1`, the cytotoxicity was 12.8%.

For the molecule `COc1cc(-c2nnc(-c3ccc(S(=O)(=O)c4ccccc4)cc3)o2)cc(OC)c1OC`, the cytotoxicity was -1.1%.

For `CCN(CC(=O)Nc1ccc2c(c1)OCCO2)Cc1cc(=O)oc2c(C)c(C)ccc12`, the cytotoxicity was 9.3%.

For `O=C(Nc1nnc(-c2ccco2)o1)C1CCCCC1`, the cytotoxicity was 4.3%.

As to `O=C(Cn1c(=O)oc2cc(S(=O)(=O)NCc3ccccc3)ccc21)NCc1ccco1`, the cytotoxicity was 2.7%.

With `CC(=O)c1ccc(NC(=O)CSc2nnc(Cn3c(=O)sc4ccccc43)n2C)cc1`, the cytotoxicity is -1.4%.

On to `Cc1ccc(-n2nnnc2SCC(=O)Nc2c(C)n(C)n(-c3ccccc3)c2=O)cc1`, for which the cytotoxicity is -3.4%.

As for `C=COCCNC(=O)C1CC(=O)N(c2ccc(C)cc2)C1` (stereo not given), the cytotoxicity is 13.2%.

Take `COc1ccc(NC(=O)N2CCn3c2nc2ccccc23)cc1`: the cytotoxicity was -17.6%.

For `COc1ccc(OC)c(Nc2cc(C)nc3ccccc23)c1`, the cytotoxicity is 1.1%.

For the molecule `N#C/C(=C(\O)c1ccco1)c1ccccn1`, the cytotoxicity was -1.4%.

With `COc1ccc(-c2cc(-c3ccccc3O)[nH]n2)cc1OC`, the cytotoxicity was 61.1% (active).

Take `C=CCN(CC=C)S(=O)(=O)c1ccc2nsnc2c1`: the cytotoxicity was -22.3%.

With `CCOC(=O)c1ccc(N2CC(O)=C(c3nc4ccccc4c(=O)[nH]3)C2=N)cc1`, the cytotoxicity was 51.4% (active).

With `Cc1csc(NC(=O)CSc2nc(C)cs2)n1`, the cytotoxicity was 6.5%.

In the case of `Cc1ccc(-c2cc(-c3ccc(Cl)cc3)c(C#N)c(N)n2)o1`, the cytotoxicity was 74.2% (active).

As to `CCCOC(=O)CCCCC1SCC(NC(=O)OC)C1NC(=O)OC` (stereo not given), the cytotoxicity was 5.4%.

Regarding `COc1ccccc1C(c1nnnn1CS(=O)(=O)c1ccc(C)cc1)N1CCSCC1` (stereo not given), the cytotoxicity was -16.2%.

As to `COc1ccc(S(=O)(=O)N(C)CC(=O)NC2CC2)cc1`, the cytotoxicity was -20.5%.

Regarding `Cc1cc(C(=O)CSc2nnc(Nc3ccccc3)s2)c(C)n1CC1CCCO1` (stereo not given), the cytotoxicity was 1.1%.

Take `CCSc1nnc(NC(=O)CSc2nnc(Cc3cccn3C)n2-c2ccc(F)cc2)s1`: the cytotoxicity is 49.5%.

With `Cn1c(COc2ccccc2)nnc1SCCN1CCOCC1`, the cytotoxicity is -8.5%.

On to `Cc1ccc(NCc2nnc3n2CCCCC3)cc1`, for which the cytotoxicity was -2.7%.

Turning to `Cc1ccc(-c2c(C)c(-c3ccc(F)cc3)nc(N)c2C#N)o1`, the cytotoxicity is 19.3%.

Consider `COc1ccccc1N1CCN(c2nc(N)c(C#N)c(CC#N)c2C#N)CC1`, for which the cytotoxicity was -4.3%.

In the case of `Cc1cc(Cl)ccc1OCCCC(N)=O`, the cytotoxicity is -7%.

Take `c1ccc(-c2nc(NCC3CCCO3)c3ccccc3n2)nc1` (stereo not given): the cytotoxicity is 9.5%.

For `CCN1C(=O)CC(C(=O)Nc2ccc(F)cc2)SC1=Nc1cccc(OC)c1` (stereo not given), the cytotoxicity was -9.1%.

On to `CCOC(=O)C1CCN(Cc2ccc(O)c3ncccc23)CC1`, for which the cytotoxicity is -4.5%.

For the molecule `Cn1c(SCC(=O)NC(C)(C)C)nnc1-c1ccc(C(C)(C)C)cc1`, the cytotoxicity is 8.1%.

Regarding `O=C(COn1nnc2ccc(Cl)cc21)NCc1ccccc1`, the cytotoxicity was 3.7%.

As to `CCOc1cc(NC(=O)c2ccco2)c(OCC)cc1NC(=O)c1cc(OC)c(OC)c(OC)c1`, the cytotoxicity was 7.5%.

Regarding `CC1CCCN(C(=O)Cn2nnc(-c3cccnc3)n2)C1` (stereo not given), the cytotoxicity is 1%.

Consider `CCN(CC)C(=O)CSC1=C(C#N)C(c2ccco2)C(C(=O)OCCOC)=C(C)N1` (stereo not given), for which the cytotoxicity is -15.8%.

Consider `O=C(Oc1cccc(Br)c1)c1cccnc1`, for which the cytotoxicity was -13.7%.

Consider `Cc1ccc(S(=O)(=O)c2c(C)nn(C(C)(C)C)c2OC(=O)c2ccco2)cc1`, for which the cytotoxicity was 5.7%.

Regarding `CN(C)CCCNC(=O)CCC1CCCCC1`, the cytotoxicity was 1.5%.

Turning to `CCOc1ccc(C(=O)N2CCN(c3ccccc3)CC2)cc1OCC`, the cytotoxicity is -18%.

Consider `Cn1c(=O)c2c(nc(Oc3ccc4c(c3)OCO4)n2Cc2ccc(Cl)cc2)n(C)c1=O`, for which the cytotoxicity is 12.9%.

Regarding `Cc1oc(-c2ccc(Cl)cc2)nc1CN1CCC(C(=O)N2CCN(c3ccccn3)CC2)CC1`, the cytotoxicity was 8%.

Take `CS(=O)(=O)N1CCCC(c2nc(-c3ccc(S(=O)(=O)NCc4ccccc4)cc3)no2)C1` (stereo not given): the cytotoxicity was -5.6%.

For the molecule `CCN(CC)CCOc1ncnc2c1oc1ccccc12`, the cytotoxicity was -9.3%.

Regarding `Cc1ccc(N2CCN(CC(O)COC3CCCCC3)CC2)cc1` (stereo not given), the cytotoxicity was 42.6%.

With `C/C(=C\C(=O)c1ccc(C)cc1)Nc1cccc(O)c1`, the cytotoxicity was -15.4%.

Regarding `N#Cc1c(/N=C/N2CCCC2)oc(-c2ccccc2)c1-c1ccccc1`, the cytotoxicity was 15.9%.

On to `CCCCOC(=O)Cn1c(=O)oc2ccc(C)cc21`, for which the cytotoxicity is 5.8%.

In the case of `Fc1cccc2sc(Nc3nnc(-c4ccccc4)o3)nc12`, the cytotoxicity is 44.8%.

Consider `CC1CCc2c(sc3ncnc(SCC(=O)N4CCN(C(=O)c5ccco5)CC4)c23)C1` (stereo not given), for which the cytotoxicity was 2.5%.

With `CC(C)Cc1nc(N2CCN(C(=O)C(C)C)CC2)c(C#N)c2c1CCC2`, the cytotoxicity was -14.5%.

On to `COc1cccc(C(=O)N(Cc2cc3cc(C)ccc3[nH]c2=O)CC2CCCO2)c1` (stereo not given), for which the cytotoxicity is -14.2%.

As to `O=C(CSc1nnc(-c2ccccn2)n1Cc1ccccc1)NC1CCCC1`, the cytotoxicity was -15.2%.

As for `COc1cc(C(=O)N2CCN(c3cc(Cl)ccc3Cl)CC2)cc(OC)c1OC`, the cytotoxicity was 65.3% (active).

On to `Cc1ccc(-c2noc(CN(C(=O)CCN3C(=O)c4ccccc4C3=O)C(C)C)n2)cc1`, for which the cytotoxicity is -8.2%.

`Cc1ccc(CNc2nc3c([nH]2)c(=O)n(C)c(=O)n3C)cc1`: the cytotoxicity is -19.3%.

Consider `Cc1sc2nc(CN3CCOCC3)nc(N3CCC(C(N)=O)CC3)c2c1C`, for which the cytotoxicity is 2.3%.

`COC(=O)CSc1nnc(-c2ccccc2OC)o1`: the cytotoxicity was -18.2%.
